“And” between values parts separate entries of the source, which are not always exact repeats. Identical values can stand only once. The panel holds about 83,000 compounds, 20% with a hit somewhere; the sample as a whole holds those more often.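 Plates (96-well) were seeded with cells, treated with compound at one concentration, and incubated for 48 hours before percent growth was determined.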 The source made the active and inactive calls. The calls were made as follows: active = growth percent below 10; inactive = the rest.
Columns and labels:
Test in all cases: NCI-60 one-dose screen, 48 h (100 = growth as untreated, 0 = no growth, -100 = all killed)
HCT-15 colon = system: HCT-15 colon
HT29 colon = system: HT29 colon
SNB-75 CNS = system: SNB-75 CNS
SNB-19 CNS = system: SNB-19 CNS
U251 CNS = conditions: 10 µM unless noted
PC-3 prostate = system: PC-3 prostate
SK-MEL-5 melanoma = system: SK-MEL-5 melanoma
UACC-62 melanoma = system: UACC-62 melanoma
LOX IMVI melanoma = conditions: 10 µM unless noted
SK-MEL-28 melanoma = conditions: 10 µM unless noted
SK-MEL-2 melanoma = system: SK-MEL-2 melanoma
EKVX NSCLC = conditions: 10 µM unless noted
SN12C renal = system: SN12C renal
UO-31 renal = system: UO-31 renal
TK-10 renal = conditions: 10 µM unless noted
ACHN renal = conditions: 10 µM unless noted
CAKI-1 renal = system: CAKI-1 renal
A498 renal = system: A498 renal
CCRF-CEM leukemia = conditions: 10 µM unless noted
MOLT-4 leukemia = system: MOLT-4 leukemia

Measured: growth

COC(=O)c1nc(=S)[nH]c(C(=O)OC)c1C(=O)c1ccccc1
inactive: HCT-15 colon; 10 µM unless noted 103% | HT29 colon; 10 µM unless noted 109% | SNB-75 CNS; 10 µM unless noted 86.6% | SNB-19 CNS; 10 µM unless noted 102% | U251 CNS 105% | PC-3 prostate; 10 µM unless noted 91.2% | SK-MEL-5 melanoma; 10 µM unless noted 103% | UACC-62 melanoma; 10 µM unless noted 92.6% | LOX IMVI melanoma 94.2% | SK-MEL-28 melanoma 105% | SK-MEL-2 melanoma; 10 µM unless noted 104% | EKVX NSCLC 107% | SN12C renal; 10 µM unless noted 99.2% | UO-31 renal; 10 µM unless noted 85.3% | TK-10 renal 113% | ACHN renal 101% | CAKI-1 renal; 10 µM unless noted 87% | A498 renal; 10 µM unless noted 114% | CCRF-CEM leukemia 103% | MOLT-4 leukemia; 10 µM unless noted 112%

O=c1ccn2c(n1)OC1CC2OC1COC(c1ccccc1)(c1ccccc1)c1ccccc1 (stereo unspecified)
inactive: HCT-15 colon; 10 µM 97% | HCT-15 colon; 100 µM 101% | HT29 colon; 10 µM 108% | HT29 colon; 100 µM 106% | SNB-75 CNS; 10 µM 107% | SNB-75 CNS; 100 µM 95.6% | SNB-19 CNS; 10 µM 111% | SNB-19 CNS; 100 µM 91.8% | U251 CNS 89.2% [100 µM] | PC-3 prostate; 10 µM 84.1% | PC-3 prostate; 100 µM 63.1% | SK-MEL-5 melanoma; 10 µM 100% | SK-MEL-5 melanoma; 100 µM 28.5% | UACC-62 melanoma; 10 µM 103% | UACC-62 melanoma; 100 µM 44.5% | LOX IMVI melanoma 105% | SK-MEL-2 melanoma; 10 µM 113% | SK-MEL-2 melanoma; 100 µM 31.5% | EKVX NSCLC 96.3% [100 µM] | SN12C renal; 10 µM 103% | SN12C renal; 100 µM 69.2% | UO-31 renal; 10 µM 97% | UO-31 renal; 100 µM 89.9% | TK-10 renal 134% [100 µM] | CAKI-1 renal; 10 µM 102% | CAKI-1 renal; 100 µM 65.7% | A498 renal; 10 µM 116% | A498 renal; 100 µM 139% | CCRF-CEM leukemia 81.8% [100 µM] | MOLT-4 leukemia; 10 µM 104% | MOLT-4 leukemia; 100 µM 74.4%

N#CC1c2ccccc2C=CN1C(=O)c1ccccc1 (stereo unspecified)
97.6% (inactive) and -6.46% (active): CAKI-1 renal; 10 µM unless noted
inactive: HCT-15 colon; 10 µM unless noted 111% and 104% | HT29 colon; 10 µM unless noted 112% and 107% | SNB-75 CNS; 10 µM unless noted 92.1% and 98% | SNB-19 CNS; 10 µM unless noted 103% and 109% | U251 CNS 101% and 97.5% | PC-3 prostate; 10 µM unless noted 92.4% and 146% | SK-MEL-5 melanoma; 10 µM unless noted 97.1% and 107% | UACC-62 melanoma; 10 µM unless noted 97.4% and 83.7% | LOX IMVI melanoma 102% and 94.8% | SK-MEL-28 melanoma 103% and 122% | SK-MEL-2 melanoma; 10 µM unless noted 109% | EKVX NSCLC 106% and 92.7% | SN12C renal; 10 µM unless noted 99.8% and 94.3% | UO-31 renal; 10 µM unless noted 78.6% and 97.8% | TK-10 renal 109% and 115% | ACHN renal 94.6% and 90% | A498 renal; 10 µM unless noted 98.9% and 148% | CCRF-CEM leukemia 88.2% and 130% | MOLT-4 leukemia; 10 µM unless noted 89.2% and 125%

O=P(O)(O)OC1C(OP(=O)(O)O)C(OP(=O)(O)O)C(OP(=O)(O)O)C(OP(=O)(O)O)C1OP(=O)(O)O.[Cu+2] (stereo unspecified)
active: SK-MEL-5 melanoma; 10 µM unless noted -56.1%
inactive: HCT-15 colon; 10 µM unless noted 102% | HT29 colon; 10 µM unless noted 96.5% | SNB-75 CNS; 10 µM unless noted 136% | SNB-19 CNS; 10 µM unless noted 106% | U251 CNS 32.6% | PC-3 prostate; 10 µM unless noted 105% | UACC-62 melanoma; 10 µM unless noted 79.7% | LOX IMVI melanoma 69.7% | SK-MEL-28 melanoma 116% | SK-MEL-2 melanoma; 10 µM unless noted 92.9% | EKVX NSCLC 126% | SN12C renal; 10 µM unless noted 87.4% | UO-31 renal; 10 µM unless noted 98.2% | TK-10 renal 118% | ACHN renal 99.7% | CAKI-1 renal; 10 µM unless noted 113% | A498 renal; 10 µM unless noted 85.3% | CCRF-CEM leukemia 101% | MOLT-4 leukemia; 10 µM unless noted 98.9%

COc1cc2oc3cc(=O)cc4oc(-c5ccccc5)cc(c2c2c1CCC(c1ccccc1)O2)c43 (stereo unspecified)
inactive: HCT-15 colon; 10 µM unless noted 62.8% | HT29 colon; 10 µM unless noted 71.9% | SNB-75 CNS; 10 µM unless noted 68.2% | SNB-19 CNS; 10 µM unless noted 98.9% | U251 CNS 87.3% | PC-3 prostate; 10 µM unless noted 58.9% | SK-MEL-5 melanoma; 10 µM unless noted 78% | UACC-62 melanoma; 10 µM 73.5% | UACC-62 melanoma; 100 µM 53% and 10.4% | LOX IMVI melanoma 56.7% | SK-MEL-28 melanoma 90.1% | SK-MEL-2 melanoma; 10 µM unless noted 95.8% | EKVX NSCLC 88.4% | SN12C renal; 10 µM unless noted 78.3% | UO-31 renal; 10 µM unless noted 57.9% | ACHN renal 72.7% | CAKI-1 renal; 10 µM unless noted 57.4% | A498 renal; 10 µM unless noted 114% | CCRF-CEM leukemia 88.3% | MOLT-4 leukemia; 10 µM unless noted 72.5%
